{"source": "the supplement of paper PMC10933113", "note": "Counter-ions that a name gives are not always drawn. ± gives the uncertainty stated by the source."}
{"system": "THP-1", "test": "CD54 surface expression induction over DMSO control (% over DMSO); higher = stronger dendritic cell activation", "settings": "exposure time: 24 h", "experimental": "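hCLAT-like CD54 and CD86 surface expression on THP1 cells after 24 h exposure at a single concentration (highest non-cytotoxic concentration, or 100-200 µM if not cytotoxic). Flow cytometry (iQue) was run on 5,000 live cells.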"}
{"smiles": "OC[P+](CO)(CO)CO", "note": "[Tetrakis(hydroxymethyl)phosphonium SO4] (100 µM)", "CD54 surface expression induction": "8.38 ± 1.4"}
{"smiles": "CC(C)Nc1ccc(Nc2ccccc2)cc1", "note": "[N-Isopropyl-N'-phenyl-p-phenylenediamine] (10 µM)", "CD54 surface expression induction": "46.7 ± 2.8"}
{"smiles": "COc1ccc(O)c(C(C)(C)C)c1", "note": "[2-tert-Butyl-4-methoxyphenol] (200 µM)", "CD54 surface expression induction": "0.6 ± 0.57"}
{"smiles": "Cc1ccc(N=C=O)cc1N=C=O", "note": "[Toluene-2,4-diisocyanate] (100 µM)", "CD54 surface expression induction": "-17 ± 4.1"}
{"smiles": "C=C1C[C@@H]2[C@H](CC[C@]3(C)C(=O)CC[C@@H]23)[C@@]2(C)C=CC(=O)C=C12", "note": "[Exemestane] (100 µM)", "CD54 surface expression induction": "-0.45 ± 0.02"}
{"smiles": "CCS(=O)(=O)CCSP(=O)(OC)OC", "note": "[Demeton-S-methylsulphon] (10 µM)", "CD54 surface expression induction": "-8.94 ± 5.5"}
{"smiles": "COP(=O)(OC)OC(Br)C(Cl)(Cl)Br", "note": "(centres undefined) [Naled] (100 µM)", "CD54 surface expression induction": "3.64 ± 4.3"}
{"smiles": "CCCOC/C(=N\\c1ccc(Cl)cc1C(F)(F)F)n1ccnc1", "note": "[Triflumizole] (10 µM)", "CD54 surface expression induction": "-3.38 ± 6.6"}
{"smiles": "COP(=S)(OC)Oc1ccc(SC)c(C)c1", "note": "[Fenthion] (100 µM)", "CD54 surface expression induction": "-7.55 ± 5.7"}
{"smiles": "O=C(N/N=C/c1ccc([N+](=O)[O-])o1)c1cc([N+](=O)[O-])cc([N+](=O)[O-])c1O", "note": "[Nifursol] (200 µM)", "CD54 surface expression induction": "24.5 ± 8"}
{"smiles": "Nc1ccc(N)cc1", "note": "[1,4-Benzenediamine] (10 µM)", "CD54 surface expression induction": 30.8}
{"smiles": "CCCCNC(=O)OCC#CI", "note": "[Carbamic acid, butyl-, 3-iodo-2-propynyl ester] (10 µM)", "CD54 surface expression induction": "-5.33 ± 4.1"}
{"smiles": "CN1C[C@H](C(=O)N[C@]2(C)O[C@@]3(O)[C@@H]4CCCN4C(=O)[C@H](Cc4ccccc4)N3C2=O)C=C2c3cccc4[nH]cc(c34)C[C@H]21", "note": "[Ergotamine D-tartrate*] (79 µM)", "CD54 surface expression induction": "228 ± 28"}
{"smiles": "Nc1ccc(-c2ccccc2)cc1", "note": "[4-Biphenylamine hydrochloride] (100 µM)", "CD54 surface expression induction": "-0.07 ± 4.1"}
{"smiles": "C=CC(=O)OCC(COC(=O)C=C)(COC(=O)C=C)COC(=O)C=C", "note": "[Pentaerythritol tetraacrylate] (10 µM)", "CD54 surface expression induction": "1.03 ± 1.9"}
{"smiles": "CCOP(=S)(OCC)SC(CCl)N1C(=O)c2ccccc2C1=O", "note": "(centres undefined) [Dialifor] (100 µM)", "CD54 surface expression induction": "-4.61 ± 27"}
{"smiles": "CC(C)OC(=S)S", "note": "[Proxan-sodium] (10 µM)", "CD54 surface expression induction": "-6.19 ± 3"}
{"smiles": "O=C1C(Cl)=C(Cl)C(=O)C(Cl)=C1Cl", "note": "[Chloranil] (100 µM)", "CD54 surface expression induction": "17.4 ± 13"}
{"smiles": "CC(C)=CC1C(C(=O)OCc2coc(Cc3ccccc3)c2)C1(C)C", "note": "(centres undefined) [Resmethrin] (200 µM)", "CD54 surface expression induction": "19.8 ± 10"}
{"smiles": "O=[N+]([O-])c1c(Cl)c(Cl)c(Cl)c(Cl)c1Cl", "note": "[Pentachloronitrobenzene] (100 µM)", "CD54 surface expression induction": "14.3 ± 4.8"}
{"smiles": "c1ccc2sc(SNC3CCCCC3)nc2c1", "note": "[N-Cyclohexyl-2-benzothiazolesulfenamide] (100 µM)", "CD54 surface expression induction": "-15.5 ± 5.8"}
{"smiles": "Fc1ccc(Oc2ccnc3cc(Cl)cc(Cl)c23)cc1", "note": "[Quinoxyfen] (200 µM)", "CD54 surface expression induction": "-12.7 ± 1"}
{"smiles": "c1ccc2c(c1)OCC(C1=NCCN1)O2", "note": "(centres undefined) [Idazoxan] (10 µM)", "CD54 surface expression induction": "-6.12 ± 5.1"}
{"smiles": "Nc1ccc(Cl)cc1N", "note": "[4-Chloro-1,2-diaminobenzene*] (200 µM)", "CD54 surface expression induction": "233 ± 36"}
{"smiles": "CN(C)S(=O)(=O)N(SC(F)(Cl)Cl)c1ccccc1", "note": "[Dichlofluanid] (10 µM)", "CD54 surface expression induction": "35.6 ± 3.1"}
{"smiles": "[Cl][Cd][Cl]", "note": "[Cadmium II chloride] (200 µM)", "CD54 surface expression induction": "50.2 ± 4.8"}
{"smiles": "[OH-].c1cc[c]([Sn+]([c]2ccccc2)[c]2ccccc2)cc1", "note": "[Triphenyltin hydroxide] (10 µM)", "CD54 surface expression induction": "54.7 ± 30"}
{"smiles": "C[C@]12CC[C@H](O)C[C@H]1CC[C@@H]1[C@@H]2C[C@@H](O)[C@]2(C)[C@@H](C3=CC(=O)OC3)CC[C@]12O", "note": "[Digoxigenin] (10 µM)", "CD54 surface expression induction": "27.6 ± 4.9"}
{"smiles": "OCc1ccco1", "note": "[Furfuryl alcohol] (201 µM)", "CD54 surface expression induction": "0.62 ± 1.6"}
{"smiles": "N#CCC#N", "note": "[Propanedinitrile] (199 µM)", "CD54 surface expression induction": "-2.75 ± 3"}
{"smiles": "c1cc(OCC2CO2)cc(OCC2CO2)c1", "note": "(centres undefined) [Diglycidyl resorcinol ether (DGRE)] (10 µM)", "CD54 surface expression induction": "-3.16 ± 4.6"}
{"smiles": "O=[N+]([O-])c1cc(C(F)(F)F)c(Cl)c([N+](=O)[O-])c1Cl", "note": "[2,4-Dichloro-1,3-dinitro-5-(trifluoromethyl)benzene] (10 µM)", "CD54 surface expression induction": "4.56 ± 5.6"}
{"smiles": "Nc1ccc2ccccc2c1", "note": "[2-Naphthylamine] (100 µM)", "CD54 surface expression induction": "10.3 ± 0.75"}
{"smiles": "Cc1cc(C2CC2)nc(Nc2ccccc2)n1", "note": "[Cyprodinil] (200 µM)", "CD54 surface expression induction": "2.24 ± 3.2"}
{"smiles": "CCOC(=O)NC(=S)Nc1ccccc1NC(=S)NC(=O)OCC", "note": "[Thiophanate] (100 µM)", "CD54 surface expression induction": "18.5 ± 4.7"}
{"smiles": "COP(=S)(OC)Oc1nc(Cl)c(Cl)cc1Cl", "note": "[Chlorpyrifos-methyl] (200 µM)", "CD54 surface expression induction": "20.5 ± 8.1"}
{"smiles": "c1cc(OCC2CO2)ccc1Cc1ccc(OCC2CO2)cc1", "note": "(centres undefined) [Bis[4-(glycidyloxy)phenyl]methane] (100 µM)", "CD54 surface expression induction": "6.35 ± 4.5"}
{"smiles": "CN(C)c1ccc(N)cc1", "note": "[N,N-Dimethyl-p-phenylenediamine] (100 µM)", "CD54 surface expression induction": "30.8 ± 7.3"}
{"smiles": "CCCCOCN(C(=O)CCl)c1c(CC)cccc1CC", "note": "[Butachlor] (10 µM)", "CD54 surface expression induction": "-3.73 ± 3.2"}
